Results from PubChem BioAssay AID492998 (Southern Research Specialized Biocontainment Screening …, 2010).
In all, about 2,300 compounds went through this assay and about 550 (24%) were called active. The rule behind the calls is not given here. The list is a sample of the results. Where a call stands in place of a potency, no number is given. Potency and affinity values are given separately.

Test: Vero E6 cell cytotoxicity, dose response, cytotoxicity control for non-replicating M. tuberculosis project, secondary assay (AID 492998)
Details: series mostly up to 20 µM

SMILES | outcome
CC(C)[C@H](NC(=O)c1ccc(Br)cc1)C(=O)NC1CCCCC1 | inactive
O=C(c1cc([N+](=O)[O-])cc([N+](=O)[O-])c1)N(Cc1nnc(-c2ccccc2Cl)o1)C1CC1 | inactive
CC(=O)N1CCN(C(=O)CC2OC(=O)c3ccccc32)CC1 (centres undefined) | inactive
Cc1c(Cl)cccc1-c1ccc(CNCc2ccccn2)o1 | inactive
Cc1ccsc1C(=O)OCC(=O)NCCC1=CCCCC1 | inactive
COCCn1c(C)cc(C(=O)COC(=O)c2ccc(Br)o2)c1C | inactive
COc1cc(/C=C2/C(=O)NN(c3cccc(F)c3)C2=O)ccc1OC(=O)c1ccco1 | inactive
CC(C)(C)OC(=O)N/N=C\c1ccc([N+](=O)[O-])s1 | inactive
O=C(Nc1ccc(Cl)c(Cl)c1)O/N=C/c1ccncc1 | inactive
CCCCN(C/C=C/c1ccccc1OC)Cc1ccccc1 | inactive
CCCOC(=O)c1ccc(NC(=O)c2ccc(Br)o2)cc1 | inactive
COc1ccc(-c2nc(C=O)cs2)cc1 | inactive
Cc1cccc(NC(=O)COc2ccc(Br)cc2)n1 | inactive
COc1cccc(NC(=O)c2cc3ccccc3oc2=O)c1 | inactive
Cc1ccc(C(=O)c2cncc(Br)c2)cc1 | inactive
CC(=O)Oc1ccc(/C=C2\N=C(C3CCCCC3)OC2=O)cc1 | inactive
CCCCOc1ccc(-c2nnn(C(C)C(=O)OCC)n2)cc1 (centres undefined) | inactive
Clc1ccc(N=c2ssnc2Cl)nc1 | inactive
O=[N+]([O-])c1ccc(CN2CCN(c3ccccc3Cl)CC2)o1 | inactive
Cc1ccccc1N1CCN(Cc2ccc([N+](=O)[O-])o2)CC1 | inactive
COc1ccccc1N1CCN(C(=O)c2ccc([N+](=O)[O-])s2)CC1 | inactive
O=C(c1ccc([N+](=O)[O-])s1)N1CCN(c2cccc(Cl)c2)CC1 | inactive
CCOC(=O)COc1ccc2c(=O)c(-c3ccccc3OC)coc2c1 | inactive
COc1ccc(OCCOC(=O)CCS(=O)(=O)c2ccc(C)cc2)cc1 | inactive

SMILES | outcome
C=CCN(CC=C)CC(=O)Nc1ccc(S(N)(=O)=O)cc1 | inactive
O=C1N/C(=N\c2ccccn2)SC1Cc1ccc(Cl)cc1 (centres undefined) | inactive
COc1ccc(OCCSc2nnc(Cc3cccc4ccccc34)n2N)cc1 | inactive
CC1=CC2=NC(=O)/C(=C\c3ccc(OC(=O)c4ccco4)cc3)C(=N)N2O1 | inactive
Cn1[nH]c(-c2ccccc2)c(/C=N/O)c1=O | inactive
CS/C(Nc1cc(Cl)ccc1Cl)=C(/C#N)C(=O)c1ccco1 | inactive
COc1ccc(N2C(=O)C(F)(F)C2c2cccc(F)c2)cc1 (centres undefined) | inactive
O=C(N/N=C/C=C/c1ccccc1)c1ccncc1 | inactive
O=C(NN=C(Cc1ccccc1)Cc1ccccc1)c1ccncc1 | inactive
O=C(CN1CCN(c2ccccc2)CC1)Nc1nnc(-c2ccccc2)s1 | inactive
Cc1ccc(C(=O)COC(=O)c2cccs2)cc1 | inactive
CCCCCn1nnc2c(=O)oc3ccccc3c21 | inactive
CCOc1ccc(NCC(=O)c2ccc(C)cc2)cc1 | inactive
CCc1ccc(C2=C/C(=C/c3cccnc3)C(=O)O2)cc1 | inactive
O=C(NN=C1C2CC3CC1CC(Cl)(C3)C2)c1cccs1 | inactive
CC(C)(C)c1ccc(NC(=O)COc2ccc(-n3ccnc3)cc2)cc1 | inactive
Cn1c(-c2cccc([N+](=O)[O-])c2)cnc1NCc1cccc(F)c1 | inactive
Cc1ccc(C)c(NC(=O)c2cc([N+](=O)[O-])cc([N+](=O)[O-])c2)c1 | inactive
Cc1cc(Cl)ccc1OC(C)C(=O)Nc1ccc([N+](=O)[O-])cn1 (centres undefined) | inactive
O=C(C/C=N\OCc1ccc([N+](=O)[O-])cc1)Nc1ccc(F)cc1F | inactive
O=C1c2ccccc2C(=O)N1CCOc1ccc(F)cc1 | inactive
Cc1cc(C)cc(OC(=O)CCN2C(=O)c3ccccc3C2=O)c1 | inactive
O=c1oc2ccccc2c(Nc2ccccc2O)c1[N+](=O)[O-] | inactive
CCOc1ccc(NC(=O)c2nnn(CC(=O)Nc3ccccc3OC)c2N)cc1 | inactive

SMILES | outcome
O=C(c1cc2ccccc2o1)N1CCN(Cc2ccccc2)CC1 | inactive
C/C(=N\NC(=O)c1ccccc1)c1nc2ccccc2n1C | inactive
C/C(=N\NC(=O)c1ccc([N+](=O)[O-])c(C)c1)c1ccccc1Cl | inactive
COc1cc(/C=N/N(C)C)ccc1OC(=O)c1cccs1 | inactive
Cc1cc(Cl)cc(C)c1OCCCCn1ccnc1 | inactive
Clc1ccc(SCCCCn2ccnc2)cc1 | inactive
Cc1ccc(CCC(=O)Nc2ccccc2F)s1 | inactive
O=C(COC(=O)c1ccccc1)NCc1cccs1 | inactive
O=C(CCc1ccc(Oc2cc([N+](=O)[O-])cc([N+](=O)[O-])c2)cc1)N1CCCCC1 | inactive
CSc1nn(-c2ccc(C(=O)OCC(=O)NC(=O)NC(C)C)cc2)c(=S)s1 | inactive
CCN1C(=O)CC(N2CCC(c3nc4ccccc4[nH]3)CC2)C1=O (centres undefined) | inactive
CC(NCCCOc1cccc2ccccc12)c1ccccc1 (centres undefined) | inactive
O=C(COC(=O)c1ccccc1)NC12CC3CC(CC(C3)C1)C2 | inactive
CCOC(=O)C1CSC(CC(=O)Nc2ccc(Cl)c(Cl)c2)C(=O)N1 (centres undefined) | inactive
O=C(C/C=N\OCc1ccc([N+](=O)[O-])cc1)Nc1ccc(Cl)cc1 | inactive
NC(=O)c1ccc(-c2ccc(Br)cc2)o1 | inactive
CCOc1ccc(C(=O)Nc2ccc(N3CCN(C)CC3)cc2)cc1Br | inactive
O=C(Nc1nccs1)c1ccc(-c2ccc(Cl)cc2)o1 | inactive
O=C(Nc1cccnc1)c1ccc(-c2ccc(Cl)cc2)o1 | inactive
O=C(CN1CCC(Cc2ccccc2)CC1)NC(=O)NC1CCCCC1 | inactive
Cc1ccc2[nH]c3c(c2c1)CCCC3NCCO (centres undefined) | inactive
Cc1ccc(-c2nnc(-c3ccccc3)o2)cc1 | inactive
c1ccc(-c2n[nH]c(-c3ccccn3)n2)nc1 | inactive
CCOC(=O)N1CCC(NC(=O)C2CCN(c3nc(-c4ccc(OC)cc4)no3)CC2)CC1 | inactive

SMILES | outcome
COc1cccc(OC(=O)c2cc3ccccc3oc2=O)c1 | inactive
CCOC(=O)Cn1cc(C#N)c2cccc(CC)c21 | inactive
Cc1ccc(S(=O)(=O)NCC(=O)OCCOc2cccc(Cl)c2)cc1 | inactive
Cc1cccnc1NC(=O)C1COc2ccccc2O1 (centres undefined) | inactive
O=C(OCc1nnc(-c2ccccc2)o1)c1cc([N+](=O)[O-])ccc1Cl | inactive
CC(C)OC(=O)c1c2c(n3ccccc13)C(=O)c1ccccc1C2=O | inactive
O=C(c1ccc(Br)o1)N1CCC(Cc2ccccc2)CC1 | inactive
O=C(COc1ccc(Br)cc1)Nc1ccc([N+](=O)[O-])cn1 | inactive
O=C(N/N=C/c1coc2ccccc2c1=O)c1ccc(Cl)cc1 | inactive
O=C(OCC(=O)N1CCN(c2ccccc2)CC1)c1ccc(Cl)cc1[N+](=O)[O-] | inactive
COC(=O)C1=C(N)OC2=C(C(=O)CC(C)(C)C2)C1c1cccnc1 (centres undefined) | inactive
O=C(OCC(=O)N1CCCC1)c1cc(Br)ccc1Cl | inactive
O=C(N/N=C/c1ccccn1)c1cccc(S(=O)(=O)Nc2ccccc2Cl)c1 | inactive
Cc1ccc2oc(=O)c3cc(C(=O)NCCCN4CCCCCC4)sc3c2c1 | inactive
Cc1cc(C)n2nc(S(=O)(=O)Nc3c(Cl)cccc3Cl)nc2n1 | inactive
CS(=O)(=O)Nc1cccc2cccnc12 | inactive
CC1C/C(=N/NC(=O)c2cccc(F)c2)c2ccc(O)cc2C1 (centres undefined) | inactive
O=C(O)c1ccccc1-c1ccccc1C(=O)Nc1nc2ccccc2s1 | inactive
O=C(NNc1nc2ccccc2s1)c1ccc(F)cc1 | inactive
O=C(Nc1nccs1)c1ccccn1 | inactive
CCOCC(=O)Nc1nc2ccc(C)cc2s1 | inactive
Cc1ccc2nc(NC(=O)COC(=O)c3ccc(Br)o3)sc2c1 | inactive
O=C(Nc1c(F)cc(F)cc1Br)c1cc(-c2ccccc2)on1 | inactive
CC1=NN(C(=O)c2ccccc2Cl)C(O)(c2ccccc2)C1 (centres undefined) | inactive

SMILES | outcome
CCc1nnc(N/N=C/c2ccc(N3CCC(C)CC3)c([N+](=O)[O-])c2)n1N | inactive
COc1ccc(C(=O)COC(=O)c2ccccc2O)c(OC)c1 | inactive
COC(=O)c1cc(/C=C/c2ccccc2)on1 | inactive
COc1cc(/C=C2/C(=O)NN(c3ccc(Cl)cc3)C2=O)ccc1OC(=O)c1ccco1 | inactive
CC(C)CNc1nc(=S)nc(N(C)C)[nH]1 | inactive
Cc1cccc(NC(=O)COC(=O)CCc2c[nH]c3ccccc23)c1 | inactive
O=C(OCC(=O)N1CCN(c2ccccc2)CC1)c1ccc2ccccc2n1 | inactive
O=[N+]([O-])c1ccc(CN2CCN(c3ccc(F)cc3)CC2)o1 | inactive
CCOC(=O)c1cc(-c2csc(COc3ccccc3Cl)n2)on1 | inactive
O=C(NCCc1ccccc1)c1nc(-c2cccs2)no1 | inactive
COc1cccc2cc(C(=O)NCc3ccc(F)cc3)c(=N)oc12 | inactive
c1cncc(-c2noc(CC3CCCCC3)n2)c1 | inactive
CCN1CCC(=NNC(=O)c2ccco2)CC1 | inactive
O=C1NC2(CCC3(CC2)OCCO3)NN1c1ccc(Cl)cc1 | inactive
CC(NC(=O)c1cccc(F)c1)C1CC2CCC1C2 (centres undefined) | inactive
Cc1ccc(C(C)C)c(OCC(=O)OCc2c(C)noc2C)c1 | inactive
CC1CCN(C(=O)c2ccc(-c3ccccc3Cl)o2)CC1 | inactive
O=C(Nc1nc2ccccc2n1CCN1CCCC1)c1ccc(Cl)cc1 | inactive
CCCn1c(CNc2ccccc2O)nc2ccccc21 | inactive
Cc1ccc(CC(=O)Nc2ccc(Cl)cn2)cc1 | inactive
CCn1c(-c2ccco2)nc2ccccc21 | inactive
Cc1ccc(C(=O)n2c(N)nc3ccccc32)cc1 | inactive
COc1cccc(-c2cc3nc4c(c(NCC(C)(C)CN(C)C)n3n2)CCCC4)c1 | inactive
